# Laboratory results from PMC4336329 (PLoS ONE, 2015).
# In all, about 310,000 compounds went through this assay and about 14,000 (4.5%) showed an effect of 50% or more. Effects have a minus sign here. Only a selection was taken, and strong results are over-represented in it overall.
# Target: human ether-à-go-go-related gene (hERG) potassium channel (human, UniProt Q12809)
# Experiment: primary screen, population patch clamp on CHO cells stably expressing hERG; higher = less effect of the substance
# 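Further: peak tail current of the secondary pulse compared with the same well before compound.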
# Chain of human ether-à-go-go-related gene (hERG) potassium channel (Q12809 whole entry, looked up): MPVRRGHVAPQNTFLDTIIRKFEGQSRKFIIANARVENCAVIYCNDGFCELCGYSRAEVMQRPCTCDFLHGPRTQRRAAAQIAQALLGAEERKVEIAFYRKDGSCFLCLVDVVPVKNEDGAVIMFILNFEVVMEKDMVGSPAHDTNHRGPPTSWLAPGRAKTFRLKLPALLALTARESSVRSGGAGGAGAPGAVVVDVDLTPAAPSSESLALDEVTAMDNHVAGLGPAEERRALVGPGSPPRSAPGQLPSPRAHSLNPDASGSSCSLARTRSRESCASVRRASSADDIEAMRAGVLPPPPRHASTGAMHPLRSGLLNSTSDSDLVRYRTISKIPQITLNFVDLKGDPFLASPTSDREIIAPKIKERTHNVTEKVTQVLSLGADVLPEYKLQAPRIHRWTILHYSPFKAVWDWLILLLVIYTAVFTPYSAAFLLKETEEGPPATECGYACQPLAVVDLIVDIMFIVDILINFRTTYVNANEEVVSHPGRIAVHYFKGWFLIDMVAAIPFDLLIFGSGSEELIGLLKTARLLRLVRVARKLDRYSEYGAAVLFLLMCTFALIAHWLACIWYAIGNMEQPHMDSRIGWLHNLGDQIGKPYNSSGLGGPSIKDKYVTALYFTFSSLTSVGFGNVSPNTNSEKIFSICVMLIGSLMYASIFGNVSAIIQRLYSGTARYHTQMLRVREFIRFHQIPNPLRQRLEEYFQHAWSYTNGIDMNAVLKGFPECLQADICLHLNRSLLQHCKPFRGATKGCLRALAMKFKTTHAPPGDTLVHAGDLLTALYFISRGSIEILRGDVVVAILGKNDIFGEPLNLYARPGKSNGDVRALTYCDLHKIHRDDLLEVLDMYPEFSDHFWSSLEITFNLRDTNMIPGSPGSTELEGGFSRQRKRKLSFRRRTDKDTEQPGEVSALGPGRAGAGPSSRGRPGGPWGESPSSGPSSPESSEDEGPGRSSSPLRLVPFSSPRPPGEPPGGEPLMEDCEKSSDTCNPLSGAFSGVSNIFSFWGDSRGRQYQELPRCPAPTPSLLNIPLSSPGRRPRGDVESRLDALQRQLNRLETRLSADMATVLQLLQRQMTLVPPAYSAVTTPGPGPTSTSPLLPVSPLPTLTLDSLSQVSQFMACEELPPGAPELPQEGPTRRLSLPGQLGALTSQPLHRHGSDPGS
row,Structure (SMILES),"hERG current change (%, negative = inhibition) at 10uM [%]"
1,CCc1ccc(NC(=S)NC2CC3CCCC(C2)N3Cc2cccs2)cc1 (stereo not drawn),-20.4
2,COc1ccc(-n2nc(C(=O)NCC(=O)N(C)Cc3ccccc3)c3ccccc3c2=O)cc1,-8.21
3,CS(=O)(=O)N1CCN(C(=O)c2cc3ccccc3oc2=O)CC1,-0.0734
4,O=C1/C(=C\c2ccco2)SC(=S)N1Cc1ccccc1,10.8
5,CC(=O)NCc1ccc(S(=O)(=O)NC(C)CCc2ccccc2)cc1 (stereo not drawn),13.3
6,CN(CCCC(=O)Nc1ccc(OC(F)F)cc1)S(=O)(=O)c1ccc(F)cc1,-71.3
7,COCc1c(C#N)c(NCCc2ccc(F)cc2)nc(C)c1[N+](=O)[O-],1.39
8,CCOC(CC(=O)NNC(=O)c1c(-c2ccccc2Cl)noc1C)OCC,17.7
9,NC(=O)CSC1=Nc2ccccc2C2=NC(c3ccccc3)C(=O)N12 (stereo not drawn),1.61
10,CC(C)(O)C#Cc1ccc(C(=O)N2CCN(c3ccc([N+](=O)[O-])cc3)CC2)cc1,-70.4
11,CCOC(=O)Cc1csc(NC(=O)C(NC(=O)C2CCC(C)CC2)C(C)C)n1 (stereo not drawn),23.5
12,O=C(COc1ccc(-c2nnc(N3CCCCC3)c3ccccc23)cc1)N1CCCCC1,-32.3
13,CCOC(=O)c1nc(C)nc(Sc2n[nH]c(-c3cc(Cl)cc(Cl)c3)n2)c1C,4.12
14,OC(CNCc1ccccc1)c1ccccc1 (stereo not drawn),4.68
15,O=C(CSc1nnc(Cc2ccccc2)o1)N1CCOCC1,0.161
16,Cc1cc(=O)n2c3ccccc3n(CC(O)CN3CCCCC3)c2c1C#N (stereo not drawn),-53.2
17,CC(C)(OC(=O)c1ccc(C(F)(F)F)cc1)c1cc2ccccc2c(=O)o1,14.6
18,Cc1cccc(-c2nc(S(=O)(=O)c3ccc(F)cc3)c(NCCCN3CCOCC3)o2)c1,-69.4
19,CCOCCNC(=O)c1ccc2c3c(cccc13)CC2,3.39
20,C/C(=N\NC(=O)c1ccc(N(C)C)cc1)c1ccc(C)c(C)c1,-14.5
21,CCOC(=O)C1=C(c2ccccc2)NC(SCC(=O)NC2CCCCC2)=C(C#N)C1c1ccco1 (stereo not drawn),-1.35
22,O=C(CCCN1C(=O)c2ccccc2C1=O)Nc1cccnc1,-2.46
23,COc1ccc(-n2c(CN3CCN(c4ccccc4)CC3)nc3ccc([N+](=O)[O-])cc3c2=O)c(OC)c1,-10.8

row,Structure (SMILES),"hERG current change (%, negative = inhibition) at 10uM [%]"
1,O=C(CN(c1cccc(C(F)(F)F)c1)S(=O)(=O)c1ccccc1)N1CCOCC1,-30.5
2,Cc1ccc(S(=O)(=O)N(CC(=O)N2CCOCC2)C2CCCCC2)cc1,-23.3
3,CCC(Sc1ccc2nnc(-c3ccc(F)cc3)n2n1)C(=O)OC (stereo not drawn),-48.3
4,CN(C)CCCN(C(=O)c1ccc(S(=O)(=O)N2CCCCCC2)cc1)c1nc2c(F)cc(F)cc2s1.Cl,-69.6
5,CCN(CC(=O)NCCc1ccc(F)cc1)Cc1nc2ccccc2c(=O)[nH]1,-50.7
6,COc1ccccc1NC(=O)CN1CCN(CC(=O)Nc2ccc3c(c2)OCO3)CC1,-72
7,CCOC(=O)c1cnc2c(C)cc(Cl)cc2c1N1CCN(C)CC1.Cl,-19.6
8,O=C(NCCCC1CCCC1)C1CCC(=O)N(Cc2ccccc2F)C1 (stereo not drawn),-9.03
9,CC(=O)N1CCOc2ccc(S(=O)(=O)N3CCC(C)CC3)cc21,6.53
10,Cc1ccc(C(=O)N(C)CC(=O)Nc2cccc(C)c2C)o1,9.83
11,Cc1ccc(NC(=O)N(CCCN2CCOCC2)Cc2cccnc2)cc1C,-10.8
12,Cc1cc(C)c(OCC(=O)NCC2COc3ccccc3O2)c(C)c1 (stereo not drawn),-13.9
13,CN1CCN(C(=O)C2=C[C@H](C3CC3)C[C@H](OCc3ccc(CO)cc3)O2)CC1,-1.42
14,Cc1ccc(C(=O)C(C)OC(=O)Cc2c[nH]c3ccccc23)cc1 (stereo not drawn),1.64
15,COc1ccc(S(=O)(=O)NC(CC(=O)N2CCC3(CC2)OCCO3)C(C)C)cc1 (stereo not drawn),10.9
16,Cc1nc2c(-c3ccccc3)c(C)nn2c(C)c1CCC(=O)N1CCOCC1,-33.9
17,CCc1ccc(NC(=S)NC2CC3CCCC(C2)N3Cc2ccccc2)cc1 (stereo not drawn),-70.9
18,O=C(C1CCN(Cc2ccc(OCc3ccccc3)cc2)CC1)N1CCCC1,-47.1
19,O=[N+]([O-])c1ccc(Cc2nnc(-c3ccc(F)cc3)o2)cc1,-57.2
20,COc1cccc(CN2CCN(Cc3nc(-c4cccs4)oc3C)CC2CCO)c1 (stereo not drawn),-57
21,CCOC(=O)c1[nH]c2ccc(F)cc2c1NC(=O)CCN1CCSCC1,-22
22,Cc1cccc(C(=O)N2CCCC(N3CCN(c4ccc(F)cc4)CC3)C2)n1 (stereo not drawn),-48.4
